Where “and” joins values, the source holds several entries; their conditions need not be identical. Equal entries are not always repeated. About 79,000 compounds went through this panel and 15% of them were active in at least one assay; those are over-represented in the sample as a whole. Calls of active or inactive are those of the source. No stated cut-off is given here; in the data, active means growth inhibition above about 70%; inactive means the rest.
Experiments:
[1] = NCI Yeast Anticancer Drug Screen. Data for the rad50 strain (AID 155);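 further: 0% = growth of vehicle-only cultures of the same strain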; conditions: S. cerevisiae rad50 strain growth inhibition; at 50.0 µM; active compounds read high
Summary of the method: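 DNA repair mutant yeast, compound exposure, growth read-out; inhibition is taken relative to vehicle.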

[2] = NCI Yeast Anticancer Drug Screen. Data for the mec2-1 strain (AID 157); conditions: S. cerevisiae mec2-1 strain, at 50.0 µM, active compounds read high
Summary of the method: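 Growth inhibition is read against vehicle-treated controls after compound exposure of the mec2-1 yeast strain, which is defective in DNA damage repair or cell cycle control.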

[3] = NCI Yeast Anticancer Drug Screen. Data for the sgs1 mgt1 strain (AID 161);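 further: 0% = growth of cultures given vehicle only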; conditions: S. cerevisiae sgs1 mgt1 strain, at 50.0 µM, active compounds read high
Summary of the method: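 Growth of a repair-deficient yeast mutant was monitored after compound treatment and expressed as inhibition relative to vehicle-treated cultures.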

[4] = NCI Yeast Anticancer Drug Screen. Data for the cln2 rad14 strain (AID 165);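 further: 0% = growth equal to vehicle treated cultures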; conditions: S. cerevisiae cln2 rad14 strain, at 50.0 µM, active compounds read high
Summary of the method: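 Growth inhibition, relative to vehicle-treated controls, is the read-out. The test organism is a yeast strain with defined genetic alterations, cln2 rad14.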

[5] = NCI Yeast Anticancer Drug Screen. Data for the bub3 strain (AID 167); conditions: S. cerevisiae bub3 mutant strain, at 50.0 µM, active compounds read high
Summary of the method: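 In this screen, a yeast mutant lacking normal mitotic checkpoint function is challenged with compound. Relative growth versus vehicle gives the inhibition value.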

[6] = NCI Yeast Anticancer Drug Screen. Data for the mlh1 rad18 strain (AID 175); conditions: S. cerevisiae mlh1 rad18 strain growth inhibition; at 50.0 µM; active compounds read high
Summary of the method: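 Cells of a genetically altered yeast strain, deficient in DNA damage repair, were treated with compound. Their growth was then compared with that of vehicle-treated cultures to give inhibition.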

Measured: growth inhibition

COc1cc(C(=O)OC(C)CC2(c3ccccc3)C(=O)NC(=O)NC2=O)cc(OC)c1OC (stereo not given)
inactive: [1] 2.75% | [2] -3.4% | [3] 24.1% | [4] 1.75% | [5] 3.05% | [6] -6.8%

Nc1ccc(C(=O)O)c(C(=O)O)c1
inactive: [1] -10.5% | [2] -6.8% | [3] 1.35% | [4] -32% | [5] -13.9% | [6] -7.05%

C=CC(=O)OCCN(C)C
inactive: [1] 1.5% | [2] -4.65% | [3] -4.4% | [4] -0.25% | [5] 2.1% | [6] 1.65%

Nc1cc(S(=O)(=O)F)ccc1Cl
inactive: [1] 26.3% | [2] 6.1% | [3] 20.1% | [4] 35.5% | [5] 22.9% | [6] 23.6%

[Cl][Pd]([Cl])([Cl])[Cl].[NH-]CC[NH-].[NH-]CC[NH-].[Pd+2]
inactive: [1] 28.7% | [2] 16.9% | [3] 32% | [4] -3.5% | [5] 26.4% | [6] 54.7%

O=C(CS(=O)(=O)O)Nc1ccccc1
inactive: [1] 36.8% | [2] 11.9% | [3] 27.9% | [4] 14.7% | [5] 17.1% | [6] 22.2%

OC/C=C\c1ccc2c(c1)OCO2
inactive: [1] -19.2% | [2] 14.2% | [3] 17.2% | [4] -9% | [5] -58.5% | [6] -32.5%

CC(CCF)C(N)C(=O)O (stereo not given)
inactive: [1] 1.8% and -0.7% | [2] 28.9% and 5.4% | [3] 28.9% and -9.4% | [4] -0.8% and -0.2% | [5] 43% and 20.7% | [6] 19.5% and -7.8%

C/C=C/CC1(c2ccccc2)C(=O)NC(=S)NC1=O
inactive: [1] 10.2% | [2] -15% | [3] 6.3% | [4] -42.3% | [5] -6% | [6] 5.9%

COc1ccc(CC(N)C(=O)O)cc1N(CCCl)CCCl (stereo not given)
inactive: [1] -0.2% and -0.5% | [2] -0.55% and -7.45% | [3] -11.2% and -6.65% | [4] -6.55% and -9.85% | [5] 2.25% and 7.75% | [6] -9.25% and -7.2%

O=C(O)CNC(=O)c1ccc([As](=O)(O)O)cc1
inactive: [1] 21.1% | [2] 19.1% | [3] -26.4% | [4] 10.2% | [5] 22.1% | [6] 15.3%

O=[N+]([O-])c1ccc2c(c1)Oc1cccnc1[Se]2
inactive: [1] 16.1% | [2] 8.6% | [3] 20.9% | [4] 8.25% | [5] -11.5% | [6] 38.8%

CC(C)[N+](C)(CCC(C(=O)N(C)C)(c1ccccc1)c1ccccc1)C(C)C
inactive: [1] 18.6% | [2] -1.55% | [3] 4.7% | [4] 13.3% | [5] -16% | [6] 24.4%

[CH3][Sn]1([CH3])[c]2ccccc2Oc2cccc[c]21
inactive: [1] -11.9% | [2] 1.65% | [3] 4.7% | [4] -1.2% | [5] 33.5% | [6] -17.6%

CN(C)c1ccc(/C=C/[N+](=O)[O-])cc1
inactive: [1] -3% | [2] -17.4% | [3] 12.4% | [4] -15.7% | [5] 0.6% | [6] -3.25%

CP1CC(Br)C(Br)C1 (stereo not given)
inactive: [1] 3.6% | [2] -5% | [3] 19.9% | [4] -7.05% | [5] 6.5% | [6] 2.5%

CCNC(=O)C(C)Br (stereo not given)
inactive: [1] 19.4% | [2] 13.1% | [3] 23.5% | [4] -3.55% | [5] 6.5% | [6] 23.9%

CC(=O)OC1(C)CC(C)C(=O)C(C(O)CC2CC(=O)NC(=O)C2)C1 (stereo not given)
active: [1] 92.8% | [2] 94.3% | [3] 93.7% | [4] 92.2% | [5] 93.3% | [6] 92.3%

C=CCc1c[nH]c(=S)[nH]c1=O.[Hg]
active: [1] 99.1% | [2] 98.8% | [3] 98.8% | [4] 98.8% | [5] 99% | [6] 98.8%

CCCC(C)C1C(=O)N(C)C(=O)N(C)C1=O (stereo not given)
inactive: [1] 14.2% | [2] -1% | [3] 11.4% | [4] 9.9% | [5] -4.75% | [6] 14.9%

CC(N)CCc1ccccc1 (stereo not given)
inactive: [1] 2.7% | [2] -19.9% | [3] -1.15% | [4] 24.7% | [5] 3.6% | [6] 12.4%

CN(C)CCN(C)C.[C-]#[O+].[C-]#[O+].[C-]#[O+].[C-]#[O+].[W+2]
inactive: [1] -13% | [2] -4.65% | [3] -7.5% | [4] -51.1% | [5] 2.1% | [6] 0.05%

CN1CCc2ccc(O)cc2C1
inactive: [1] 16.3% | [2] 5.6% | [3] 3.95% | [4] -7.5% | [5] 15.7% | [6] 10.6%

CC(C)CCON=C(N)N
inactive: [1] -23.8% | [2] -2.25% | [3] -13.7% | [4] -40% | [5] -5.6% | [6] 2.55%

CC(Cl)C(=O)OC(C)(C)Cl (stereo not given)
inactive: [1] 19.9% | [2] 25.7% | [3] 11.7% | [4] 11.1% | [5] 17% | [6] 3.05%

Cc1coc2c1CCC(C)C2 (stereo not given)
inactive: [1] -6.65% | [2] -24.8% | [3] -5.5% | [4] 1.55% | [5] 1.65% | [6] -5.9%

CC1=CC(C)=Nc2ccc(C)cc2N1
inactive: [1] -2.65% | [2] -0.6% | [3] -5.95% | [4] -2.65% | [5] -6% | [6] 22.2%

CCOC(=O)N=C=O
inactive: [1] -17.8% | [2] 4.7% | [3] -15.7% | [4] 11.9% | [5] -3.1% | [6] -1.85%

COC(C)CCOC(=O)Cc1ccccc1 (stereo not given)
inactive: [1] 16.1% | [2] -5.25% | [3] -0.15% | [4] -41% | [5] 13.4% | [6] 5.25%

CC[n+]1c(/C=C/c2ccc(N(CCCl)CCCl)cc2)ccc2cc(NC(=O)/C=C/c3ccccc3)ccc21
active: [1] 82.1% | [2] 86.5% | [3] 87.7% | [4] 85.5% | [5] 86.5% | [6] 82%

COc1ccc(C=C2C(=O)N(C)C(=O)N(C)C2=O)cc1
inactive: [1] 4.8% | [2] 2.1% | [3] -13.2% | [4] 22.3% | [5] 28% | [6] 36.5%

O=[N+]([O-])C(CO)CCC(CO)[N+](=O)[O-] (stereo not given)
inactive: [1] -6.6% | [2] -14% | [3] -3.9% | [4] -18.8% | [5] -15.7% | [6] -15.5%

O=NNc1cnccn1
inactive: [1] -15.2% and -8.45% | [2] -23.9% and 1.5% | [3] -37.5% and -16.6% | [4] -3.8% and 4.05% | [5] -19% and -18.5% | [6] -8.25% and -21.2%

NC1C[S][Sn][O]C1=O (stereo not given)
inactive: [1] 14.2% | [2] 14.3% | [3] 3.2% | [4] -21.4% | [5] 4.9% | [6] 14.6%

ClCCN(CCCl)c1ccc(N=Cc2ccccc2)cc1
inactive: [1] 24.9% | [2] 17% | [3] 7.35% | [4] 4.3% | [5] 19.4% | [6] 44.6%

CCOC(CNC(=O)c1ccc(S(=O)(=O)F)cc1)OCC
inactive: [1] -4.4% | [2] 27.6% | [3] 22.1% | [4] -5.9% | [5] 42.8% | [6] 26.4%

N#CC(C#N)=Cc1cccc(C=C(C#N)C#N)c1
inactive: [1] -0.55% | [2] -3.65% | [3] 12.9% | [4] 8.3% | [5] 0.65% | [6] -24.6%

CS(=O)(=O)OC1C2CC(C1OS(C)(=O)=O)C(c1ccccc1)C2C(=O)O (stereo not given)
inactive: [1] 25% | [2] 21% | [3] 31.4% | [4] 12.2% | [5] -1.85% | [6] 34.2%

CC(C)(C)c1cc(C#N)cc(Br)c1OP(=O)(Oc1c(Br)cc(C#N)cc1C(C)(C)C)c1ccccc1
inactive: [1] -9.6% | [2] -7.5% | [3] -28.8% | [4] -3% | [5] -24% | [6] -17.6%

CCCCP(=O)(CCCC)CCCC.CCCCP(=O)(CCCC)CCCC.CCCCP(=O)(CCCC)CCCC.CCCCP(=O)(CCCC)CCCC.[Ce+3].[O-][Cl+3]([O-])([O-])O
inactive: [1] 43.9% | [2] 36.3% | [3] 30.6% | [4] 33.9% | [5] 62.1% | [6] 42.4%

O.O=[Se](=O)(O)O.[NH-]C1CCCCC1[NH-].[Pt+2] (stereo not given)
inactive: [1] -16.1% | [2] -16.9% | [3] -16.1% | [4] -21.5% | [5] -36.1% | [6] -55.5%

CCOP(=O)(OCC)C(F)(F)CC1CCCCC1
inactive: [1] -17.1% | [2] -25.6% | [3] -19.4% | [4] -59% | [5] 26.2% | [6] -9.85%

CCN1CC2(C)CCC(OC)C34C5CC6CCC(O)(C5C(=O)O6)C(C(O)C23)C14 (stereo not given)
inactive: [1] -9.45% | [2] -44% | [3] 2% | [4] -0.5% | [5] -34.1% | [6] -57.7%

ClCCN(CCCl)c1ccc(/C=N/N2CCN(/N=C/c3ccc(N(CCCl)CCCl)cc3)CC2)cc1
inactive: [1] 7.85% | [2] -2.9% | [3] 21.9% | [4] 7.85% | [5] -11.1% | [6] -1.25%

OCC(O)C(O)CO (stereo not given)
inactive: [1] 6.7% and 6.95% | [2] -0.55% and 8.95% | [3] 3.55% and 0.4% | [4] -61.8% and 20.8% | [5] 12.1% and 24.6% | [6] -1.05% and 0.1%

Reference: PubChem BioAssay (NCI)
